# Experimental data taken from the supplement of paper PMC10849652.
# About 7,900 targets were measured; listed, in parts, are those with a hit and a random draw of the rest. About 0.6% of all pairs of compound and target were hits. Unmarked numbers belong to inactive results.
# Key:
# Test in all cases: log2 fold change, soluble protein after heating vs DMSO (PISA); higher = thermal stabilisation; K562 cells, 10 uM, 30 min; active = over 0.2 and 3.5 SD of the protein, either way, in both replicates (recomputed)
# IRAK-1-4 Inhibitor I = compound: C1COCCN1CCN2C3=CC=CC=C3N=C2NC(=O)C4=CC(=CC=C4)[N+](=O)[O-] [IRAK-1-4 Inhibitor I]
# Method in brief: (§1)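 K562 cells at 2×10^6 cells/mL were treated for 30 min with 10 μM compound, and aliquots were heated for 3 min over 48°C-58°C before pooling. Extraction used PBS with 0.5% NP-40 at 4°C, and soluble protein was the supernatant after 21,000xg for 90 min, measured by TMTpro 16plex LC-MS/MS with channel sums equalised. Thermal stability values, relative to control samples and from duplicates, are log2 fold changes.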
# ibrutinib = compound: C=CC(=O)N1CCC[C@@H](n2nc(-c3ccc(Oc4ccccc4)cc3)c3c(N)ncnc32)C1 [ibrutinib]
# Method in brief: as §1
# [1] = compound: CC(=O)c1cnc2ccc(-c3cc(Cl)c(O)c(Cl)c3)nc2c1N[C@H]1CC[C@H](CN(C)C)CC1
# Method in brief: as §1
# ralimetinib = compound: CC(C)(C)Cn1c(N)nc2ccc(-c3[nH]c(C(C)(C)C)nc3-c3ccc(F)cc3)nc21 [ralimetinib]
# Method in brief: as §1
# [2] = compound: CC(C)(O)CC(=O)NCCn1ccc2ncnc(Nc3ccc(Oc4cccc(C(F)(F)F)c4)c(Cl)c3)c21
# Method in brief: as §1
# [3] = compound: CC(C)C1=C2N=C(C=C(N2N=C1)NCC3=CC=CC=C3)NCCCCCCN
# Method in brief: as §1
# [4] = compound: CC(C)C[C@@H](C=O)NC(=O)[C@H](CC(C)C)NC(=O)[C@H](CC(C)C)NC(=O)OCc1ccccc1
# Method in brief: as §1
# pinometostat = compound: CC(C)N(C[C@H]1O[C@@H](n2cnc3c(N)ncnc32)[C@H](O)[C@@H]1O)[C@H]1C[C@@H](CCc2nc3cc(C(C)(C)C)ccc3[nH]2)C1 [pinometostat]
# Method in brief: as §1
# [5] = compound: CC1=C(C(CC(=O)N1)C2=CC=C(C=C2)C(F)(F)F)C(=O)NC3=C(C=C4C(=C3)C=NN4)F
# Method in brief: as §1
# [6] = compound: CC1=C(C2=C(C=C1)C(=O)C3=CC=CC=C3N2CCCN)C
# Method in brief: as §1
# [7] = compound: CC1=C(C=C(C=C1)NC(=O)C2=CC(=CC=C2)C(C)(C)C#N)NC3=CC4=C(C=C3)N=CN(C4=O)C
# Method in brief: as §1
# [8] = compound: CC1=C(C=C(C=C1)NC(=O)C2=CC(=CC=C2)N(C)C)NC(=O)C3=CC=C(C=C3)O
# Method in brief: as §1
# [9] = compound: CC1=CC=C(C=C1)SC2=C3C=C(SC3=CN=C2)C(=O)N
# Method in brief: as §1
# [10] = compound: CC1=NC(=CC=C1)C2=C(N=C(N2)C(C)(C)C)C3=CC4=NC=CN=C4C=C3
# Method in brief: as §1
# Nexturastat A = compound: CCCCN(Cc1ccc(C(=O)NO)cc1)C(=O)Nc1ccccc1 [Nexturastat A]
# Method in brief: as §1
# vemurafenib = compound: CCCS(=O)(=O)Nc1ccc(F)c(C(=O)c2c[nH]c3ncc(-c4ccc(Cl)cc4)cc23)c1F [vemurafenib]
# Method in brief: as §1
# [11] = compound: CCCS(=O)(=O)Nc1ccc(F)c(C(=O)c2c[nH]c3ncc(Cl)cc23)c1F
# Method in brief: as §1
# [12] = compound: CCCc1cc(C)[nH]c(=O)c1CNC(=O)c1cc(-c2ccnc(N3CCN(C)CC3)c2)cc2c1cnn2C(C)C
# Method in brief: as §1
# givinostat = compound: CCN(CC)Cc1ccc2cc(COC(=O)Nc3ccc(C(=O)NO)cc3)ccc2c1 [givinostat]
# Method in brief: as §1
# barasertib = compound: CCN(CCCOc1ccc2c(Nc3cc(CC(=O)Nc4cccc(F)c4)[nH]n3)ncnc2c1)CCOP(=O)(O)O [barasertib]
# Method in brief: as §1
# Chain of UniProt P49137 (P49137 whole entry, looked up): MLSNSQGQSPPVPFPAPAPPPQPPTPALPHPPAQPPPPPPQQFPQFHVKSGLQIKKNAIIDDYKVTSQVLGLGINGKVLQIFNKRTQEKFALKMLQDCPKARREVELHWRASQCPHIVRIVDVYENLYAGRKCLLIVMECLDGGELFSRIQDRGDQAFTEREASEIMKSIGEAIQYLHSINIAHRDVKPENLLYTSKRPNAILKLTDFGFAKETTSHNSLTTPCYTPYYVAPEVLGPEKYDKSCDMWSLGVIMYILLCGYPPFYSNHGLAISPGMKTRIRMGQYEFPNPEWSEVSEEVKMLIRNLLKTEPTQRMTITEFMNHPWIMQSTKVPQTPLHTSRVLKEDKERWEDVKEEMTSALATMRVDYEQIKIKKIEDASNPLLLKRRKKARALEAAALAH
# Chain of UniProt Q9HCC0 (Q9HCC0 whole entry, looked up): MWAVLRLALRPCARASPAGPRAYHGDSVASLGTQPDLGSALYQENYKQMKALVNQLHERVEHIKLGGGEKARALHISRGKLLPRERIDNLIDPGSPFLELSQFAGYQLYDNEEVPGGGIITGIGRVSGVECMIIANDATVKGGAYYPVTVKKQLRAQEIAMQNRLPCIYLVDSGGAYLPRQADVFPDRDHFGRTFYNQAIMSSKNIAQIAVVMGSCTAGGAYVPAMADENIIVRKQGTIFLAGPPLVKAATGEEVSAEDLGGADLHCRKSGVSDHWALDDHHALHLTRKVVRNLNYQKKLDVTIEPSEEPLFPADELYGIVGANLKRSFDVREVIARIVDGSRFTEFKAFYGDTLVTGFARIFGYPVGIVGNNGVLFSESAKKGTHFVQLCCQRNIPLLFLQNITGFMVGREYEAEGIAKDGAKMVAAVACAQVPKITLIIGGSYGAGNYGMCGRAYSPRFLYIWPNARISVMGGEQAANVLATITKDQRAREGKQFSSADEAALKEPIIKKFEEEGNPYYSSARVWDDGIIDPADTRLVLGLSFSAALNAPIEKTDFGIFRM
# Chain of UniProt P07948 (P07948 whole entry, looked up): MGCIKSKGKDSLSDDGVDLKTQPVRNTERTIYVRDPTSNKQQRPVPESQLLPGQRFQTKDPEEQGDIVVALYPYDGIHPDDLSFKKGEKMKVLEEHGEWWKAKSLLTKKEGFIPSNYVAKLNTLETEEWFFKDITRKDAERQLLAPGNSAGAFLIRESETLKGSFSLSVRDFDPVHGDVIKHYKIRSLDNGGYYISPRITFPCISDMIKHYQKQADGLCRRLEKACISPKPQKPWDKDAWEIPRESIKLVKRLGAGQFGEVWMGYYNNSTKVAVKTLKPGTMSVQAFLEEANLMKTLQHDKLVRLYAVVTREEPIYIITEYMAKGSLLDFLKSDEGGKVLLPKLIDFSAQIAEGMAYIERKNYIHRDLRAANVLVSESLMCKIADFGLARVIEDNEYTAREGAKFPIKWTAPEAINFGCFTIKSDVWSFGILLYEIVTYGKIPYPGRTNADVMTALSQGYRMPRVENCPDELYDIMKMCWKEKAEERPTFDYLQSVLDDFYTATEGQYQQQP
# Chain of UniProt Q9H6K1 (Q9H6K1 whole entry, looked up): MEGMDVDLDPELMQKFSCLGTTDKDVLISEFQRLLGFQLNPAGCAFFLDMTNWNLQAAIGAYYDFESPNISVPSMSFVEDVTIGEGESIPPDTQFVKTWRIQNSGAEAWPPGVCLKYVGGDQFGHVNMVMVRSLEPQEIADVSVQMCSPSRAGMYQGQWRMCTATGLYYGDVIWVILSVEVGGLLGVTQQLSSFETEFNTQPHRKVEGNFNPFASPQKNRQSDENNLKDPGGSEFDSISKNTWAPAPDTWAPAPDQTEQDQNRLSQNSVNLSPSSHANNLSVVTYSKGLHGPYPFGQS
# Chain of UniProt Q9H3F6 (Q9H3F6 whole entry, looked up): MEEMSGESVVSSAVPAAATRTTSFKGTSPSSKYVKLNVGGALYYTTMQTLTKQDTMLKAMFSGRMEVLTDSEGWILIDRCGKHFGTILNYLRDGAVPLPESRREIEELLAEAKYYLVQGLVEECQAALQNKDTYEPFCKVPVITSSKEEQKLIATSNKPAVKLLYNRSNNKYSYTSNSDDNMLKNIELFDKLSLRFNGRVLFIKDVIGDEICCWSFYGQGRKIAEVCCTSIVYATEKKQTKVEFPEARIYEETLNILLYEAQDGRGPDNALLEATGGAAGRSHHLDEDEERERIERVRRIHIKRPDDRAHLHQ
# Chain of UniProt Q14680 (Q14680 whole entry, looked up): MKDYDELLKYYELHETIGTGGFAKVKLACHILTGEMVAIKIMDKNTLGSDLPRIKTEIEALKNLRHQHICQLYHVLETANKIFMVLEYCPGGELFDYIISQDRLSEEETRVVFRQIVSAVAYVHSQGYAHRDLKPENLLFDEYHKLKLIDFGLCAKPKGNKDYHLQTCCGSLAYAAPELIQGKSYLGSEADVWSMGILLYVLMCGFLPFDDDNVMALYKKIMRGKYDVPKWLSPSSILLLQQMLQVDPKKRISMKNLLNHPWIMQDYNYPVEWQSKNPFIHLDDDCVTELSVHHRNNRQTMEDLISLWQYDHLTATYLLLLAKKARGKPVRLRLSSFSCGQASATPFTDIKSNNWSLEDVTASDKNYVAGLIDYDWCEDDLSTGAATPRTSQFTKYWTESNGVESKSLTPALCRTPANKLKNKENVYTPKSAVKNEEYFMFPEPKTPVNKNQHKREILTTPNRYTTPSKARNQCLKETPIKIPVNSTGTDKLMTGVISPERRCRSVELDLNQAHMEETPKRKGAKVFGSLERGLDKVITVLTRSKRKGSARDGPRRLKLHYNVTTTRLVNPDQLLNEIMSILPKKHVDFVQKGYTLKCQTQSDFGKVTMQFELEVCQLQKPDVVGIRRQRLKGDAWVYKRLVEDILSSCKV
# Chain of UniProt P14174 (P14174 whole entry, looked up): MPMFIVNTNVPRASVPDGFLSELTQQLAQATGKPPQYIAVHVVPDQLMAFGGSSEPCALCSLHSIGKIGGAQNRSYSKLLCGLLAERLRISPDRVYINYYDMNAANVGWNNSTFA
# Chain of UniProt P29966 (P29966 whole entry, looked up): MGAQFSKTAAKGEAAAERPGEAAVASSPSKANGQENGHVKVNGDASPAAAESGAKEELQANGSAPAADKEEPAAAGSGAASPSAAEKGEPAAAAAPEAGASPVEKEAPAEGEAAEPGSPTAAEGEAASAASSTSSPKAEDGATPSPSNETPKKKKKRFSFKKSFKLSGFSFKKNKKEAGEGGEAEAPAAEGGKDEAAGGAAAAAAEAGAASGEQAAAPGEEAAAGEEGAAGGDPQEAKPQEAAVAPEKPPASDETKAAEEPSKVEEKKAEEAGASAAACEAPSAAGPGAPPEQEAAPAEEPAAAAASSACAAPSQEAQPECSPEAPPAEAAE
# Chain of UniProt Q6P9B9 (Q6P9B9 whole entry, looked up): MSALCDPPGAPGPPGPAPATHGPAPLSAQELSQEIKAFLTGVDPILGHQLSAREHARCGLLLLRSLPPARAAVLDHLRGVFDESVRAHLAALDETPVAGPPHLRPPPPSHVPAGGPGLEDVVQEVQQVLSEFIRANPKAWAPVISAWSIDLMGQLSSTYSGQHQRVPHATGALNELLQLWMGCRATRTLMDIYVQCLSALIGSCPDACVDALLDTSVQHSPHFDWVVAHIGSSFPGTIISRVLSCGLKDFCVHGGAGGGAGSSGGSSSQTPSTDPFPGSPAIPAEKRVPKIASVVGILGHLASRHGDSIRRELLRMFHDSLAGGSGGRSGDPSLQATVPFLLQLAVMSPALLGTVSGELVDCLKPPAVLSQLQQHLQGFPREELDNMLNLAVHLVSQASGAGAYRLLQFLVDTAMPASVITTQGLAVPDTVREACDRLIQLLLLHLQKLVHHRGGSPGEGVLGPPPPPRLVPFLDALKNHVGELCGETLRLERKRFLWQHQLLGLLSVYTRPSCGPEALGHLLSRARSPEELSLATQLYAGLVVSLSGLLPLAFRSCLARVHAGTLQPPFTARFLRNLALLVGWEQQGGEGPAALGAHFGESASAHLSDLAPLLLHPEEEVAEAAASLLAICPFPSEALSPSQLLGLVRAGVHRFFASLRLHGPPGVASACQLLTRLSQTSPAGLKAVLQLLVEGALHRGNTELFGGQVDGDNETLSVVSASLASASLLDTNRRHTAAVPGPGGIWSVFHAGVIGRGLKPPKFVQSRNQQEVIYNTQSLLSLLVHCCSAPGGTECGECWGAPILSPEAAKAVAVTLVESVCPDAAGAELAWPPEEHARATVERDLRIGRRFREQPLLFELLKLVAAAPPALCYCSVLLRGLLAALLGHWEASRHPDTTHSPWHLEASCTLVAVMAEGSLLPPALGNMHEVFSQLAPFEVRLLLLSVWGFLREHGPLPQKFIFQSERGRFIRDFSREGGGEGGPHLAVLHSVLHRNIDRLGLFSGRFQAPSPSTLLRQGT
# Chain of UniProt Q03252 (Q03252 whole entry, looked up): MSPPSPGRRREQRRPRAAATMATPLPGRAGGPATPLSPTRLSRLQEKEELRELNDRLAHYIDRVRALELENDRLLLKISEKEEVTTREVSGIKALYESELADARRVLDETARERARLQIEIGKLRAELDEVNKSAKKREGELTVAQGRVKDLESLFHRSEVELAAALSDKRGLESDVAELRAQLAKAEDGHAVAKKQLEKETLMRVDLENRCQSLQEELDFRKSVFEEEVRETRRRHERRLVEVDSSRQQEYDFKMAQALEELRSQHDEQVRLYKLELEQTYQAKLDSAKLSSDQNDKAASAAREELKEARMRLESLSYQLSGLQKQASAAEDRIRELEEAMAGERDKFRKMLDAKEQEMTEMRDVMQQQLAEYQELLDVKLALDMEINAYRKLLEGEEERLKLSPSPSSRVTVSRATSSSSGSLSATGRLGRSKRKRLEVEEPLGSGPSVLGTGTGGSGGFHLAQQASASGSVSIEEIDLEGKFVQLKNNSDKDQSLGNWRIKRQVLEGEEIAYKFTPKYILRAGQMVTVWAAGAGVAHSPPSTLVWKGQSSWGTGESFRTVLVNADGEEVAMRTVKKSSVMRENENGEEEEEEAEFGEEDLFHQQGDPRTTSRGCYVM
Target,log2 fold change (IRAK-1-4 Inhibitor I),log2 fold change (ibrutinib),log2 fold change [1],log2 fold change (ralimetinib),log2 fold change [2],log2 fold change [3],log2 fold change [4],log2 fold change (pinometostat),log2 fold change [5],log2 fold change [6],log2 fold change [7],log2 fold change [8],log2 fold change [9],log2 fold change [10],log2 fold change (Nexturastat A),log2 fold change (vemurafenib),log2 fold change [11],log2 fold change [12],log2 fold change (givinostat),log2 fold change (barasertib)
MARCKS (UniProt P29966),-0.077,0.071,0.014,0.025,-0.099,0.039,0.134,-0.109,0.031,0.002,-0.001,-0.066,0.01,0.072,-0.104,0.047,-0.004,0.252,-0.096,0.005
MCCC2 (UniProt Q9HCC0),0.046,0.019,0.047,-0.015,0.027,0.024,-0.04,-0.05,0,0.003,0.048,-0.028,0.026,0.04,-0.04,0.011,0.013,-0.028,-0.049,-0.02
INTS5 (UniProt Q6P9B9),0.076,-0.039,0.529,0.019,-0.232,0.052,-0.064,0.033,-0.102,0.073,0.091,-0.061,0.026,0.042,0.01,0.087,0.074,0.122,0.038,0.015
LYN (UniProt P07948),-0.016,0.4 (active),-0.456 (active),0.045,0.018,-0.03,0.24,0.065,0.008,0.078,0.195,-0.053,-0.036,0.037,0.293,-0.016,-0.143,-0.22,0.211,-0.057
ILRUN (UniProt Q9H6K1),0.031,0.044,-0.011,-0.004,-0.035,-0.148,0.027,-0.06,0.031,-0.055,0.06,-0.02,0.088,0.005,0.072,0.059,0.135,-0.026,-0.051,-0.044
MAPKAPK2 (UniProt P49137),0.039,-0.009,0.267 (active),0.213,-0.03,-0.048,-0.022,-0.028,-0.03,-0.009,0.077,0.082,-0.008,0.019,-0.047,0.074,0.045,0.038,0.026,-0.001
LMNB2 (UniProt Q03252),-0.026,-0.017,-0.214 (active),-0.018,0.052,-0.093,0.03,0.011,-0.013,-0.022,-0.022,0.015,-0.025,0.063,-0.04,0.019,0.045,-0.014,0.047,0.039
MIF (UniProt P14174),0.017,0.039,-0.014,0.071,-0.119,0.052,0.04,-0.043,0.201,0.133,0.056,-0.014,0.056,0.098,-0.29,-0.009,-0.047,-0.076,-0.113,-0.009
KCTD10 (UniProt Q9H3F6),0.01,0.024,-0.037,-0.049,0.043,0.277 (active),-0.02,-0.021,-0.017,-0.034,-0.055,0.022,-0.025,0.017,0.051,-0.013,-0.029,0.024,0.025,0.021
MELK (UniProt Q14680),0.021,0.032,-0.84 (active),–,-0.085,0.092,–,0.013,0.337,0.011,-0.026,–,0.111,-0.015,0.134,–,0.02,–,-0.023,0.048
LGALS8 isoform 2 (UniProt O00214),-0.027,-0.262,0.049,–,0.092,0.123,–,0.11,–,0.096,0.01,–,–,-0.228,0.288,-0.013,–,-0.062,0.072,0.13
MARK2 (UniProt E9PC69),-0.156,-0.047,-2.09 (active),0.031,-0.047,-0.581,0.049,0.078,0.077,0.034,-0.011,-0.018,0.094,0.06,0.025,-0.005,-0.034,–,0.132,0.034
